Source: the supplement of paper PMC10849652
The full data set covers some 7,900 targets. This sample favours those with a hit. About 0.6% of all pairs of compound and target were hits.

Assays:
Test in all cases: log2 fold change, soluble protein after heating vs DMSO (PISA); higher = thermal stabilisation; K562 cells, 10 uM, 30 min; active = over 0.2 and 3.5 SD of the protein, either way, in both replicates (recomputed)
[1] = compound: COC1=CC=C(C=C1)CN2C=CC3=C2C=C(C=C3)C(=O)NO
Procedure, shortened: (§1)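 Soluble protein was defined as the supernatant after 21,000xg for 90 min. It came from K562 cells at 2×10^6 cells/mL given 10 μM compound for 30 min, heated in aliquots for 3 min across 48°C-58°C, pooled, and extracted in PBS with 0.5% NP-40 at 4°C, and was quantified by TMTpro 16plex LC-MS/MS with equalised channel sums. Thermal stability against control samples, from duplicates, is reported as log2 fold change.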

[2] = compound: CON(C)C(=O)N1N=C(c2cc(F)ccc2F)S[C@@]1(CCCN)c1ccccc1 [filanesib]
Procedure, shortened: as §1

[3] = compound: CO[C@H]1C[C@@H]2CC[C@@H](C)[C@@](O)(O2)C(=O)C(=O)N2CCCC[C@H]2C(=O)O[C@H]([C@H](C)C[C@@H]2CC[C@H](n3cnnn3)[C@H](OC)C2)CC(=O)[C@H](C)/C=C(\C)[C@@H](O)[C@@H](OC)C(=O)[C@H](C)C[C@H](C)/C=C/C=C/C=C/1C [zotarolimus]
Procedure, shortened: as §1

[4] = compound: COc1cc(C(=O)O)ccc1NC(=O)[C@@H]1N[C@@H](CC(C)(C)C)[C@](C#N)(c2ccc(Cl)cc2F)[C@H]1c1cccc(Cl)c1F [idasanutlin]
Procedure, shortened: as §1

[5] = compound: COc1cc(Nc2ncc3c(n2)-c2ccc(Cl)cc2C(c2c(F)cccc2OC)=NC3)ccc1C(=O)O [alisertib]
Procedure, shortened: as §1

[6] = compound: COc1cc2nc(-c3cc(F)ccc3O)nc(N[C@@H]3CNC[C@H]3C(C)(C)O)c2cc1OC
Procedure, shortened: as §1

[7] = compound: COc1cc2ncnc(Nc3ccc(F)c(Cl)c3)c2cc1OCCCN1CCOCC1 [gefitinib]
Procedure, shortened: as §1

[8] = compound: COc1cccc2cc(-c3nc([C@H]4CC[C@H](C(=O)O)CC4)n4ncnc(N)c34)[nH]c12
Procedure, shortened: as §1

[9] = compound: CS(=O)(=O)CCNCc1ccc(-c2ccc3ncnc(Nc4ccc(OCc5cccc(F)c5)c(Cl)c4)c3c2)o1 [lapatinib]
Procedure, shortened: as §1

[10] = compound: CS(=O)(=O)N1CCN(Cc2cc3nc(-c4cccc5[nH]ncc45)nc(N4CCOCC4)c3s2)CC1 [pictilisib]
Procedure, shortened: as §1

[11] = compound: CS(=O)(=O)c1ccc(-c2cnc(N)c(C(=O)Nc3ccccc3)n2)cc1
Procedure, shortened: as §1

[12] = compound: C[C@@H](Oc1cc(-c2cnn(C3CCNCC3)c2)cnc1N)c1c(Cl)ccc(F)c1Cl [crizotinib]
Procedure, shortened: as §1

[13] = compound: C[C@@H]1COCCN1C2=NC(=NC(=C2)C3(CC3)S(=O)(=O)C)C4=C5C=CNC5=CC=C4
Procedure, shortened: as §1

[14] = compound: C[C@H](C1=CC=C(C=C1)C(=O)NC2=C3C=CNC3=NC=C2)N
Procedure, shortened: as §1

[15] = compound: C[C@H](Nc1ncnc2nc[nH]c12)c1cc2cccc(Cl)c2c(=O)n1-c1ccccc1 [duvelisib]
Procedure, shortened: as §1

[16] = compound: Cc1cc(Nc2cc(CN3CCOCC3)c3nc(C)c(Cc4ccc(Cl)cc4F)n3n2)n[nH]1 [gandotinib]
Procedure, shortened: as §1

[17] = compound: Cc1cc(Nc2cc(N3CCN(C)CC3)nc(Sc3ccc(NC(=O)C4CC4)cc3)n2)n[nH]1 [tozasertib]
Procedure, shortened: as §1

[18] = compound: Cc1cc(SCc2sc(-c3ccc(C(F)(F)F)cc3)nc2C)ccc1OCC(=O)O
Procedure, shortened: as §1

[19] = compound: Cc1ccc(-n2nc(C(C)(C)C)cc2NC(=O)Nc2ccc(OCCN3CCOCC3)c3ccccc23)cc1 [doramapimod]
Procedure, shortened: as §1

[20] = compound: Cc1ccc(C(=O)N(CCCN)[C@@H](c2nc3cc(Cl)ccc3c(=O)n2Cc2ccccc2)C(C)C)cc1 [ispinesib]
Procedure, shortened: as §1

Measured: log2 fold change

NOL11 (UniProt Q9H8H0)
UniProt Q9H8H0, sequence (Q9H8H0 whole entry, looked up): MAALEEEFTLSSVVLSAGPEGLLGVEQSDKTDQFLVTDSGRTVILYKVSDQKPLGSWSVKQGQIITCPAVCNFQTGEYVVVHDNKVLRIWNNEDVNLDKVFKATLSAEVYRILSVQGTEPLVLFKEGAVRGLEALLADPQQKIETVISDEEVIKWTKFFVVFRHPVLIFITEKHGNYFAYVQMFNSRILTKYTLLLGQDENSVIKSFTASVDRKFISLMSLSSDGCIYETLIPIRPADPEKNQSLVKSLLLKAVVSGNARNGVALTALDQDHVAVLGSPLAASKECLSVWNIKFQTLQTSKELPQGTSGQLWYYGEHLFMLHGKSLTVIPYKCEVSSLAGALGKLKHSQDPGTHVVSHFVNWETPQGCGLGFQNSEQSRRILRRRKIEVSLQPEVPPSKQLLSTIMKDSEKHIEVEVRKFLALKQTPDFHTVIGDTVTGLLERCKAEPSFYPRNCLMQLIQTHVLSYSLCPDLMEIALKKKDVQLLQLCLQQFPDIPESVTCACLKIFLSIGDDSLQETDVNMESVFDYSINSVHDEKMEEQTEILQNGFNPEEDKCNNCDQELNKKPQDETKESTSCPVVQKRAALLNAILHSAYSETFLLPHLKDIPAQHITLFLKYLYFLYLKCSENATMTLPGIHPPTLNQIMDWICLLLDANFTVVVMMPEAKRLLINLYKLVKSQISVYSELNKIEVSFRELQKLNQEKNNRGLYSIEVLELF
inactive: [1] -0.029 | [2] 0 | [3] 0.005 | [4] -0.046 | [5] -0.017 | [6] 0.067 | [7] -0.008 | [8] 0.056 | [9] 0.005 | [10] 0.025 | [11] -0.036 | [12] 0.084 | [13] -0.017 | [14] -0.041 | [15] 0.073 | [16] -0.061 | [17] -0.01 | [18] -0.015 | [19] -0.005 | [20] 0.097

MRPL47 (UniProt Q9HD33)
inactive: [1] -0.068 | [2] 0.183 | [3] 0.072 | [4] -0.042 | [5] -0.087 | [6] -0.033 | [7] -0.134 | [8] -0.186 | [9] 0.072 | [11] 0.039 | [12] 0.019 | [13] -0.087 | [14] 0.261 | [15] -0.076 | [17] 0.033 | [18] 0.095 | [19] 0.11 | [20] -0.237
active: [10] 0.745 | [16] 0.625

NCL (UniProt P19338)
UniProt P19338, sequence (P19338 whole entry, looked up): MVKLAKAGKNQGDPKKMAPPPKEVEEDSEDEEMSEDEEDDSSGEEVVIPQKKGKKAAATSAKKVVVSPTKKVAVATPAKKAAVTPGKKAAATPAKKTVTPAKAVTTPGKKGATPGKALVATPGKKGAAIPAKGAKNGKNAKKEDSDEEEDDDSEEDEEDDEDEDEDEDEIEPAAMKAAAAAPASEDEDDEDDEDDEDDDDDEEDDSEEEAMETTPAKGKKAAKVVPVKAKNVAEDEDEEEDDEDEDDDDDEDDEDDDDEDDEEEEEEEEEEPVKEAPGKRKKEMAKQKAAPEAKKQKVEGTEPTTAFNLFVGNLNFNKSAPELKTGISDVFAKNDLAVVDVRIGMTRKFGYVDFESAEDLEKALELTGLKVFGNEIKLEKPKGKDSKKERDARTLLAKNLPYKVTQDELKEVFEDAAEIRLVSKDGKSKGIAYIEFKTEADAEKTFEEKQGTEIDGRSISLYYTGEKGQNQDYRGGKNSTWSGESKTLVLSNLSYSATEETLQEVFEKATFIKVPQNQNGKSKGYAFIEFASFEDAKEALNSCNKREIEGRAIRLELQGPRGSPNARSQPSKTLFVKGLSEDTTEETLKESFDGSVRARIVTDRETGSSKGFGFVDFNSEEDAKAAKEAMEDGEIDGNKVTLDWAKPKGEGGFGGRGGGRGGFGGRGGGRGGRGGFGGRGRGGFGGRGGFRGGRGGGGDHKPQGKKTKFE
inactive: [1] -0.091 | [2] 0.454 | [3] 0.026 | [4] 0.274 | [5] -0.16 | [6] -0.099 | [7] -0.022 | [8] -0.217 | [9] 0.159 | [10] -0.085 | [11] -0.136 | [12] 0.12 | [13] -0.59 | [14] 0.428 | [15] -0.162 | [16] 0.315 | [17] 0.064 | [18] 0.075 | [19] 0.254 | [20] -0.19

NDUFA9 (UniProt Q16795)
UniProt Q16795, sequence (Q16795 whole entry, looked up): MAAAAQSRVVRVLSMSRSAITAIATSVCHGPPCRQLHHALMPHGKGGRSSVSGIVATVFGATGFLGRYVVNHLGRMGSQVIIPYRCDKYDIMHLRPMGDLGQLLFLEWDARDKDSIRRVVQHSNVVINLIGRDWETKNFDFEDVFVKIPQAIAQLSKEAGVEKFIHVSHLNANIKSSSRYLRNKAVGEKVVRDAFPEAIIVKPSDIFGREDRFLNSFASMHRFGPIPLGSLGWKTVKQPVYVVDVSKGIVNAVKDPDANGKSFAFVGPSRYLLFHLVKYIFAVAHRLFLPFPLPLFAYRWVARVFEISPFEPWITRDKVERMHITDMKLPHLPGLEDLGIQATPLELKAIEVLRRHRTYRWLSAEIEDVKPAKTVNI
active: [4] -0.229
inactive: [1] -0.002 | [2] -0.116 | [3] 0.008 | [5] -0.04 | [6] -0.008 | [7] -0.055 | [8] 0.014 | [9] -0.052 | [10] -0.024 | [11] 0.007 | [12] -0.139 | [13] 0.079 | [14] 0.022 | [15] 0.006 | [16] -0.115 | [17] -0.038 | [18] 0.052 | [19] -0.031 | [20] -0.122

ORC3 isoform 2 (UniProt Q9UBD5)
UniProt Q9UBD5, sequence (Q9UBD5 whole entry, looked up): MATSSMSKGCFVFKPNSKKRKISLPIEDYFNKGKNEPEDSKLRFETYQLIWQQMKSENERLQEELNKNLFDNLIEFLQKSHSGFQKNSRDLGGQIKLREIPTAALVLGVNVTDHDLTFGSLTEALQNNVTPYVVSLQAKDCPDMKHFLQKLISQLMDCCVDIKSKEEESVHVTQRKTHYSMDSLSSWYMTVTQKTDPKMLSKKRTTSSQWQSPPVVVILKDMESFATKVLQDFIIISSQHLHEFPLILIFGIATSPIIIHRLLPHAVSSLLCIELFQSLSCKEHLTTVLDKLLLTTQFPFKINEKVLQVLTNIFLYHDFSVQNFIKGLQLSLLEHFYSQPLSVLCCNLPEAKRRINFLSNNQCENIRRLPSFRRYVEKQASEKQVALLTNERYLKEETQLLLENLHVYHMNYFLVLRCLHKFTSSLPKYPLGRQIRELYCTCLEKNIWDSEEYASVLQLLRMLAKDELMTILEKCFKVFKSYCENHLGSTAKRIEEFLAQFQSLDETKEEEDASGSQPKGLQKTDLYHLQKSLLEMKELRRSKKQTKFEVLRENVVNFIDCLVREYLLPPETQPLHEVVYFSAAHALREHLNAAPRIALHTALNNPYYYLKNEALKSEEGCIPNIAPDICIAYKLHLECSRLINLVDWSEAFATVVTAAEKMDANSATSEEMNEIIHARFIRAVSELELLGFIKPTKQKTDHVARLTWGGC
inactive: [1] 0.071 | [2] 0.043 | [3] 0.064 | [4] 0.265 | [5] -0.058 | [6] -0.002 | [7] 0.006 | [8] -0.068 | [9] 0.031 | [10] 0.027 | [11] -0.054 | [13] 0.015 | [14] -0.005 | [15] -0.03 | [16] -0.044 | [17] 0.062 | [18] 0.177 | [19] 0.016 | [20] -0.17
active: [12] -0.434

NOLC1 isoform 2 (UniProt Q14978)
UniProt Q14978, sequence (Q14978 whole entry, looked up): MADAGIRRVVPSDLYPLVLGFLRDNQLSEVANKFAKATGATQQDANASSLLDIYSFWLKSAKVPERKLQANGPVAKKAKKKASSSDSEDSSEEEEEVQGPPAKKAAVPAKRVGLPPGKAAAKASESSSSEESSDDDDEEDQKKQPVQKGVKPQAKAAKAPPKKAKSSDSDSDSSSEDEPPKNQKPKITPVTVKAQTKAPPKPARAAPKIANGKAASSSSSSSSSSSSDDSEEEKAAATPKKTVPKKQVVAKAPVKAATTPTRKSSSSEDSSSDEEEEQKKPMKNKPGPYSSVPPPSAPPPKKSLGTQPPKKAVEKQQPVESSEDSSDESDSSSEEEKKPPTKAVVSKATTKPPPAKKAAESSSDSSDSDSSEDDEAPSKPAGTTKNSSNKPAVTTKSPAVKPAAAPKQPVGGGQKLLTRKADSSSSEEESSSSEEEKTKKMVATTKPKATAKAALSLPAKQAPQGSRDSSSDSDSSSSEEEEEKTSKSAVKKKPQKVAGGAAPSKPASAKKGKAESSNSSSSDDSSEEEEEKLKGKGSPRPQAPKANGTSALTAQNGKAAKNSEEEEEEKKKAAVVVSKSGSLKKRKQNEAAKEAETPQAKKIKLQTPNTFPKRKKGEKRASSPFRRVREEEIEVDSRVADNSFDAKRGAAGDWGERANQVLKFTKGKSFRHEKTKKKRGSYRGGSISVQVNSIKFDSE
inactive: [1] 0.016 | [2] 0.21 | [3] 0.015 | [4] 0.199 | [5] -0.112 | [6] -0.093 | [7] 0.041 | [8] 0.104 | [9] 0.052 | [10] 0.056 | [11] -0.019 | [12] -0.135 | [13] 0.141 | [14] -0.154 | [15] -0.043 | [16] -0.023 | [17] -0.032 | [18] -0.038 | [19] 0.047 | [20] 0.179

NUDT21 (UniProt O43809)
UniProt O43809, sequence (O43809 whole entry, looked up): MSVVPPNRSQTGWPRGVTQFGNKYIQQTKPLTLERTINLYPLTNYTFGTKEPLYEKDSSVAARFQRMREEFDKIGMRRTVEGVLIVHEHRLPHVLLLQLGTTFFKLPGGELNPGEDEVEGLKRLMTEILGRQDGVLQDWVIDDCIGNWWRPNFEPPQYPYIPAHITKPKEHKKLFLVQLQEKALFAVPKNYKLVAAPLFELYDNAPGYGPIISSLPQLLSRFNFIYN
inactive: [1] -0.003 | [2] 0.027 | [3] 0.013 | [4] 0.006 | [5] -0.077 | [6] 0.102 | [7] -0.019 | [8] 0.031 | [9] -0.019 | [10] 0.017 | [11] -0.054 | [12] 0.039 | [13] -0.031 | [15] -0.01 | [16] -0.059 | [17] 0.013 | [18] 0.039 | [19] 0.007 | [20] 0.116
active: [14] -0.209

MTHFD1 (UniProt P11586)
UniProt P11586, sequence (P11586 whole entry, looked up): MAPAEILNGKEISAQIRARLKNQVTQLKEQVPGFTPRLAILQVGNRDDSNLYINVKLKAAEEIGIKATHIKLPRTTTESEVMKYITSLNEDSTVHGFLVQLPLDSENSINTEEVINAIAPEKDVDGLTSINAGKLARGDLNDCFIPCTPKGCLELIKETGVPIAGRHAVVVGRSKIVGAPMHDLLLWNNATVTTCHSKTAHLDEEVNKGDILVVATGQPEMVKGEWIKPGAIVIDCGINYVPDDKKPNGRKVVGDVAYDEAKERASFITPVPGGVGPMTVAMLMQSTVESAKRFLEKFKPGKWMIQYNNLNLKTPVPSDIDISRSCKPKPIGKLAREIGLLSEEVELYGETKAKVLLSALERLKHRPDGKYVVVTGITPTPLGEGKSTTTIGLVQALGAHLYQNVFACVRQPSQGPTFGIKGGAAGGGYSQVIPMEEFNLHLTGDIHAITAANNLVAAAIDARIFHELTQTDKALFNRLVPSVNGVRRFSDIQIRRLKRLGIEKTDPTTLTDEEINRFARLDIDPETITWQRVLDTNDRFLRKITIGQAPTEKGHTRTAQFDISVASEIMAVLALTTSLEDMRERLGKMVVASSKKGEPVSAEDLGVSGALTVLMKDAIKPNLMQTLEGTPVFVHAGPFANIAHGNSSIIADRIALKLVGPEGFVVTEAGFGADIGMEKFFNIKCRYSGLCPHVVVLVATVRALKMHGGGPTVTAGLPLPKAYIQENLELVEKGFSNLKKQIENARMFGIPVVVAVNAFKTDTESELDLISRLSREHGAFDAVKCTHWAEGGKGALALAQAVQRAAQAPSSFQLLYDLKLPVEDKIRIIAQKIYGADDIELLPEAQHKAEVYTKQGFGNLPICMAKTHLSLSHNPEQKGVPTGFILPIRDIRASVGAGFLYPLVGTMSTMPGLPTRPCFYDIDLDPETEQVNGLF
inactive: [1] 0.048 | [2] -0.07 | [3] 0.04 | [4] -0.036 | [5] -0.001 | [6] 0.017 | [7] 0.055 | [8] -0.015 | [9] 0.014 | [10] -0.002 | [11] 0.101 | [12] -0.15 | [13] 0.107 | [14] -0.003 | [15] 0.016 | [16] -0.077 | [17] -0.054 | [18] 0.054 | [19] -0.053 | [20] -0.021
